# Laboratory results: the supplement of paper PMC7156485
# ± gives the standard deviation of the averaged measurements.
# Tested on: TDF
# Assay: cell number relative to DMSO (% of DMSO); higher = more cells (less growth inhibition / toxicity)
# Conditions: concentration: 10 µM; 24 h
# Procedure, shortened: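 Six fields per well were imaged at ×10 after the cells were fixed in 3.7% formaldehyde and stained with a rabbit anti-H1.0 antibody, an AlexaFluor 647 secondary and DAPI. The HCC1569 and TDF cells had been plated at 800 per well in 384-well plates (RPMI, 10% FBS) and treated in triplicate with compounds at 10 µM for 24 h at 37 °C. The values are the median of replicates of H1.0 nuclear intensity or cell number, as percent of the plate control. Smoothing for positional effects was applied to HCC1569 data.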
# 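Note: TDF denotes transformed human dermal fibroblasts of mesenchymal origin.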
row,SMILES,cell number
1,COc1ccc(C(=O)OC2CCC3(C)C4CCC5C6(O)CC(O)C7(O)C(CN8CC(C)CCC8C7(C)O)C6(O)CC53OC24O)cc1OC (stereo not drawn) [Veratridine],97.2
2,CC1=NN=C(c2ccc(N)cc2)c2cc3c(cc2C1)OCO3.Cl,95.2
3,CC(=O)c1c(O)c(C)c(O)c(Cc2c(O)c3c(c(C(=O)C=Cc4ccccc4)c2O)OC(C)(C)C=C3)c1O [Rottlerin],77.9 ± 6.9
4,CNC1CC(c2ccc(Cl)c(Cl)c2)c2ccccc21.Cl (stereo not drawn) [Indatraline hydrochloride],85.9
5,COc1ccc(C(=O)c2c(C)n(CCN3CCOCC3)c3ccccc23)cc1 [Pravadoline],96.5
6,CN1C(=O)CCS(=O)(=O)C1c1ccc(Cl)cc1 (stereo not drawn) [Chlormezanone],108
7,"CCC(C)CC(C)N (stereo not drawn) [1,3-dimethylpentylamine]",106
8,"CCCN(CCC)CCc1c[nH]c2ccc(C(N)=O)cc12.O=C(O)C=CC(=O)O [N,N-Dipropyl-5-carboxamidotryptamine maleate]",104
9,Cl.Cl.Clc1cccc(N2CCNCC2)c1 [1-(3-Chlorophenyl)piperazine dihydrochloride],87.5
10,CCC1C2CC3C4N(C)c5ccccc5C45CC(C2C5O)N3C1O (stereo not drawn) [Ajmaline],86.8
11,COc1ccc(CC2NCCc3cc(OC)c(OC)cc32)cc1OC.Cl (stereo not drawn),109
12,NC(=O)CI [Iodoacetamide],33.8
13,CC(N)Cc1c[nH]c2ccc(OCc3cccs3)cc12.Cl (stereo not drawn),115
